KDM5B inhibitor = blocks human KDM5B histone demethylase activity. Q9UGL1. KDM5B demethylase, FDH-coupled NADH fluorescence (FDH is formaldehyde dehydrogenase). Potency, µM (highest dose often 57.7 µM), actives largely listed as inhibitors. 220,000 compounds, 2.6% hits. AID 1347165; active means well fitted inhibition curve with a large enough effect; further: 0% is about no effect; nearly all actives have a fitted effect of over 70% in size
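Measured: NADH fluorescence change, 30 min, RT. System: KDM5BΔAP 200 nM final, H3K4me3 peptide, α-KG, Fe(II), ascorbate, NAD⁺ plus FDH, pH 7.5 HEPES. Compounds: titrated, 10 min pre-incubation with enzyme.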
Starred values were filed as active, the others as inactive; i = inactive. The sample as a whole holds a higher share of hits than the screen did. Potency means the concentration at half of the fitted maximal effect.

SMILES | KDM5B inhibitor
COCCNC[C@@H]1C=C(C)[C@H](Cc2nnc(-c3ccc(OC)cc3)o2)C[C@H]1C(C)C | i
Cc1ccc2[nH]c(C(=O)N3CCN(c4ccccc4)CC3)cc2c1 | i
COCCNc1nc2c([S+](=O)([O-])c3ccncc3)nnn2c2ccccc12 | i
Cc1nc2ccc(C(=O)NC3CCN(Cc4ccccc4)CC3)cc2nc1C | i
CCC(O)c1cc2n(n1)CCN(C(=O)c1ccc(-c3ccccc3)n1C)C2 (stereo unspecified) | i
O=C1CC(c2ccccc2)N(Cc2ccncc2)CCCN(C(=O)CCc2ccccc2)CCN1 (stereo unspecified) | i
Cc1ccc(-c2noc(CCC(=O)Nc3ccn(C)n3)n2)cc1 | i
O=C(Nc1ccc2nnc(-c3ccc(C(=O)N4CCSCC4)cc3)n2c1)C1CCC1 | 28.2µM*
CCn1cc(CN2CCC(N3C(=O)C4(CCCCC4)C3c3ccncc3)CC2)c(C)n1 (stereo unspecified) | i
Cc1cccc(C(=O)N[C@@H]2CN(Cc3cccnc3)C[C@H]2CN(C)C)c1 | i
Cc1ccc(NC(=O)c2cc3n(n2)CC(c2ccc4c(c2)OCO4)OC3)cc1 (stereo unspecified) | 31.6µM*
CCOC(=O)c1cccc(NC(=O)N2CC[C@@H](CC(=O)NCCN(C)C)[C@@H](CC)C2)c1 | i
CC(C)C[C@H](Nc1ncnc2sc3c(c12)CCCC3)C(=O)O | i
CCNC(=O)C(C)NC(=O)CCc1nc(-c2ccccc2)c(-c2ccccc2)o1 (stereo unspecified) | i
O=C(c1ccc2[nH]ccc2c1)N1CCC(N2C(=O)C3(CCCCC3)C2c2ccncc2)CC1 (stereo unspecified) | i
O=C(c1cccs1)N1CCN(Cc2c[nH]c3ccccc23)CC1 | i
O=C(NCc1cccc(F)c1)c1ccc(N2CC3CC(C2)[C@H]2CCCC(=O)N2C3)nc1 (stereo partly specified) | i
CCOc1cc2nc(-c3ccc(OC)c(OC)c3)nc(N3CCCCC3)c2cc1OC | i
C=CCNc1nc(-c2c(C(=O)OC)c(C)n(C3CC3)c2C)cs1 | i
COc1cc(C(=O)OCC(=O)c2ccc(Cl)cc2)ccc1OCc1ccccc1Cl | i
COc1cc(NC(=O)c2c(-n3cnnn3)sc(C)c2C)cc(OC)c1 | i
Cc1noc([C@@H]2CN(C(=O)c3ccc4cc[nH]c4c3)C[C@H]2CO)n1 | 25.1µM*
Cc1nnc(-c2cc(-c3cccc(O)c3)ccn2)n1CCc1ccccc1 | i
CN(C)CCNC(=O)c1ccnc(-c2nnc3ccc(Nc4ccccc4)nn23)c1 | i
O=C(NCc1sc2ccccc2c1Cl)[C@H]1CCC[C@H](O)C1 | i
SMILES | KDM5B inhibitor
Cc1cc(CNC(=O)[C@@H]2CCC[C@@H](NC(=O)c3ccccc3)CN(C)C(=O)C2)no1 | i
CC(Sc1nnc(-c2nn(Cc3ccccc3)c(=O)c3ccccc23)o1)C(=O)N1CCCC1 (stereo unspecified) | i
Cc1cn2nc(C(=O)Nc3ccc4c(c3)OCCO4)cc2c(N2CCCC2)n1 | 25.1µM*
Cn1ncc(CN2CCCC23CCN(c2ccc(C(F)(F)F)cn2)CC3)c1C1CC1 | 22.4µM*
COc1ccc(-c2csc(NC(=O)Cn3cnc4c3c(=O)n(C)c(=O)n4C)n2)c2ccccc12 | i
Cc1cccc(NC(=O)N2CCc3c(c4ccccc4n3C)C2)c1C | 22.4µM*
Cc1ccc(CN2CCC(Oc3ccc4ccccc4c3)(C(=O)O)CC2)o1 | i
O=C(CN1CCN(C(=O)CCc2ncc(-c3ccccc3Cl)o2)CC1)Nc1ccc(F)cc1 | i
Cn1cc(C(NC(=O)c2cccc(Cn3cccn3)c2)C2CC(O)C2)cn1 (stereo unspecified) | i
COCc1ccc2c(c1)c(OC(C)(C)C(=O)NCCN1CCOCC1)nn2CCC(C)C | 25.1µM*
Nc1nc2c(s1)C(c1cccc(OCc3ccccc3F)c1)CC(=O)N2 (stereo unspecified) | i
CCN(C(=O)c1cccc(Br)c1)C1CC1 | i
COc1cccc2cc(C(=O)Nc3c(C)cccc3C)c(=O)oc12 | i
Cc1nnc(-c2cc(-c3cccc(CO)c3)ccn2)n1Cc1ccccc1 | i
O=C(c1ccn2cncc2c1)N1CCOCC1 | i
CSc1ccc(CCNC(=O)c2noc(C)c2Cn2nc(C)cc2C)cc1 | i
C=CCSC1=N/C(=C\C=C\c2ccc(OC)cc2)C(=O)S1 | i
CN1CCC2(C1)CN(CC1CCOCC1)c1ccc(C(=O)NCC(F)(F)F)cc12 (stereo unspecified) | 35.5µM*
CC(=O)N1Cc2ccccc2OC2(CCN(C(=O)c3cccc4[nH]ccc34)CC2)C1 | i
O=C(NCc1nnc2n1C(C(=O)NCc1ccc(F)cc1)CC2)c1ccccc1 (stereo unspecified) | i
COc1ncccc1-c1cc(-c2c(C)noc2C)cc2c1C(=O)N(C)C2=O | i
COc1ccc(-c2cc(N3CCC(NC(=O)c4ccc5cc[nH]c5c4)CC3)n[nH]2)cc1 | 28.2µM*
COc1cc(C(=O)/C=C/c2ccc(Cl)cc2)ccc1OCC(=O)O | i

Screening data from PubChem BioAssay.
